Assay outcomes deposited in PubChem by National Center for Advancing Translational Sciences (NCATS).
The full list was thinned out, with hits kept by preference.
MBNL1 CUG block: qHTS Assay for Inhibitors of MBNL1-poly(CUG) RNA binding | Muscleblind-like protein 1 (Homo sapiens), Q9NR56 | TR-FRET MBNL1-His/biotin-(CUG)12 binding, 665/545 ratio | Potency, µM (doses to about 57.5 µM), actives largely listed as inhibitors | 280,000 compounds, 0.036% hits; active means well fitted inhibition curve with a large enough effect in the signal ratio, with a control signal flat, not every such curve was filed as active; inconclusive means small, poorly fitted or top-dose-only effect, or effect the other way, or a change in a side signal; inactive means no such curve, though single readings can be large or run the other way; the % refers to the signal ratio
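MBNL1-His + Biotin-(CUG)12, cpd titration 92 nM–58 uM; Tb anti-His Ab 0.055 ng/ul, SA-XL665 5 nM (final); 60 min RT; ratiometric 665/545 nm, Ex 340 nm; normalized to buffer and full-complex controls.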
Rango dissoc inh: qHTS Assay for Inhibitors of RanGTP induced Rango (Ran-regulated importin-beta cargo) - Importin beta complex dissociation; Snurportin-1 (Homo sapiens) + GTP-binding nuclear protein Ran (Homo sapiens) + Importin …; Biochemical FRET Rango-importin beta, RanGTP-induced dissociation; Potency, µM (series often up to 46.1 µM); 340,000 compounds, 0.071% hits; further: nearly all actives have a fitted effect of over 45% in size
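Compounds preincubate 5 min with complex of recombinant Rango and importin beta in PBS with 1 mM DTT. Ran (0.6 uM) loaded with 2 mM GTP plus 0.2 uM RCC1 starts dissociation; FRET is recorded 45 min later.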
CBFb-RUNX1 inh: qHTS Assay for Compounds Blocking the Interaction Between CBF-beta and RUNX1 for the Treatment of Acute Myeloid Leukemia | Potency, µM (series often up to 59.8 µM), actives largely listed as inhibitors | AID 1477, 2009 | AlphaScreen CBFb-His/RUNX1-biotin binding, biochemical | Runt-related transcription factor 1 (Homo sapiens) + Core-binding factor subunit beta … | 230,000 tested, under 10 active; active means well fitted curve in the direction sought with a large enough effect; inconclusive means small, poorly fitted or top-dose-only effect, or effect the other way, or another doubt; inactive means no such curve, though single readings can be large or run the other way
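CBFb-His/RUNX1-biotin, 30 nM each, preincubated 20 min RT; compound 15 min RT; Ni + streptavidin beads 50 ng each, 90 min RT; AlphaScreen read.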
Rango complex inh: qHTS Assay for Inhibitors of Rango (Ran-regulated importin-beta cargo) - Importin beta complex formation. 340,000 compounds, 0.031% hits. Importin subunit beta-1 (Homo sapiens), Q14974. Rango CFP/YFP FRET sensor + importin beta, 45 min. Potency, µM (top dose mostly 92.2 µM); further: nearly all actives have a fitted effect of over 15% in size
Target sequence (Q14974 whole entry, looked up): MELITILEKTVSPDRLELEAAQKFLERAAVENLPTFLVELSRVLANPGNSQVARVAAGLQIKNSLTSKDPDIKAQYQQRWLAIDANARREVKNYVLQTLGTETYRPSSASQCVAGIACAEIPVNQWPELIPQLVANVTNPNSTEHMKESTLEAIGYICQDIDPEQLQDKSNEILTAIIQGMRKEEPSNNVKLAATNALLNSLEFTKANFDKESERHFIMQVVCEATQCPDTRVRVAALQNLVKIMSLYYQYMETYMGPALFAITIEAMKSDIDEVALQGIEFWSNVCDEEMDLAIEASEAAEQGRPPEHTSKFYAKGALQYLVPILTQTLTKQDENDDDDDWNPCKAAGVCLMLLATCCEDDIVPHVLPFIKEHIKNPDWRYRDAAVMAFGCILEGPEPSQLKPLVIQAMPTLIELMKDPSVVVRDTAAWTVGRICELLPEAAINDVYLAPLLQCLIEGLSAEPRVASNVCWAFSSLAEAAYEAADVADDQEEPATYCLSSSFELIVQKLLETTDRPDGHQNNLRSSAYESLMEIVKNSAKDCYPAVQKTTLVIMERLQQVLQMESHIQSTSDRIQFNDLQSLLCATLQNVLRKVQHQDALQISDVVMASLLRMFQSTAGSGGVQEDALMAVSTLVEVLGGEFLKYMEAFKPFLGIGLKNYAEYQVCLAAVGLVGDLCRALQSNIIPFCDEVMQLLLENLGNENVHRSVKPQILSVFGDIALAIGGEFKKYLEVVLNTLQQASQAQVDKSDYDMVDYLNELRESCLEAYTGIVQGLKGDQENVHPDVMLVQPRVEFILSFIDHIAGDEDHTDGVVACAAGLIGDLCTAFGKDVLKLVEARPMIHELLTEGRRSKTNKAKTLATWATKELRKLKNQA
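FRET biosensor Rango (snurportin 1 IBB between N-terminal EYFP and C-terminal Cerulean), 50 nM in PBS/1 mM DTT/0.02% Tween-20/0.1% BSA, preincubated 5 min RT with compound; 0.125 microM importin beta added, 45 min RT, CFP/YFP FRET ratio read.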
ClpP mod: qHTS Assay for Activators of ClpP | ATP-dependent Clp protease proteolytic subunit (Bacillus subtilis (strain 168)), P80244 | purified B. subtilis ClpP, FRET peptide cleavage, 20 min | Potency, µM (doses to about 57.5 µM) | 340,000 compounds, 1.9% hits | AID 651965, 2013; active means well fitted falling curve with a large enough effect; inconclusive means small, poorly fitted or top-dose-only effect; inactive means no such curve, though single readings can be large or run the other way; further: the source files actives as falling curves though it sought activators and does not explain the sign; nearly all actives have a fitted effect of over 65% in size
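Purified B. subtilis ClpP, 10 microg/mL final in Tris/HCl pH8 with KCl, BSA, glycerol and Tween-20, cleaved an Abz/nitrotyrosine-quenched decapeptide. Fluorescence (ex 320, em 430) was read at 0 and 20 min at room temperature. Delta was normalized to 5.8 microM ADEP and DMSO/no-enzyme controls.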
A number is an active result; – = inactive; ? = inconclusive; · = no result given; [ ] = another dose, or the depositor's remark. Unless noted, the call rests on the fitted dose curve.

SMILES	MBNL1 CUG block	Rango dissoc inh	CBFb-RUNX1 inh	Rango complex inh	ClpP mod
COc1ccc(-c2nc(S(=O)(=O)c3ccc(Cl)cc3)c(N3CCCCCC3)o2)cc1	·	·	·	·	–
CCN(CC)S(=O)(=O)c1ccc(NC(=O)CCc2c(C)nc3cc(-c4ccc(Cl)cc4)nn3c2C)cc1	·	·	·	·	15.8µM
CCOC(=O)c1snc2c(=O)[nH]cnc12	?	–	–	–	28µM
COC(CNC(=O)c1c[nH]c2ccc(S(=O)(=O)N3CCC4(CC3)OCCO4)cc2c1=O)OC	–[11.5 µM]	–	–	–	22.4µM
C/C(CC(=O)Nc1ccc(N(C)C)cc1)=N\NC(=O)c1ccc(Cl)cc1Cl	–	–	·	–	–
CCN(CC)S(=O)(=O)c1ccc(C)c(NC(=S)NNC(=O)C2CC2)c1	–	–	?	–	25µM
CCCCNC(=O)CCCn1c(=O)c2ccccc2n(Cc2ccc(Cl)cc2)c1=O	·	·	·	·	–
CCc1ccccc1NC(=O)c1ccc2c(c1)nnn2C1CCCC1	·	·	·	·	–
CCOCCCNC(=O)/C(C#N)=C/c1cc(C)c(O)c(C)c1	–	26µM	–	?	–
Cc1ccc(NC(=O)CCc2c(C)nc3cc(-c4ccccc4)nn3c2C)cc1F	·	·	·	·	28.2µM
Cc1ccc2nc(NC(=O)CSc3nncc(=O)n3N)sc2c1	·	–	?	–	25µM
CCc1ccccc1NC(=S)N1CCN(c2cccc(OC)c2)CC1	–	–	·	–	10µM
COC(=O)c1cc2ccccc2c(-c2c(OC)c(C(=O)OC)cc3ccccc23)c1OC	–	–	–	–	25µM
COc1cc2c(cc1NS(=O)(=O)N1CCCCC1)oc1ccccc12	–	–	–	–	32µM
Cc1c(C(=O)NCc2ccoc2)oc2ccc3c(c12)C(=O)CC(C)(C)O3	–	–	–	–	28µM
CCN(CC)c1ccc(/C=N/NC(=S)NCc2ccccc2)cc1	–	–	–	?	25.1µM
N#Cc1c(C(F)(F)F)cc(-c2ccccc2Cl)[nH]c1=O	–	–	–	–	3.5µM
COc1ccc(-c2cc(-c3ccccc3)n3ncnc3n2)cc1	–	–	–	–	32µM
CCOC(=O)c1ccccc1OCc1cc(C2Nc3ccccc3C(=O)N2c2cccc3ccccc23)ccc1OC (stereo unspecified)	·	·	·	·	–
COCCNC(=O)c1cc2c(-c3ccccc3F)nn(C)c2s1	–	–	–	–	25µM
Cc1ccc(CN(C(=O)N2CCN(C)CC2)S(=O)(=O)c2ccc(C)cc2)cc1	·	–	·	–	–
CCOc1ccc2oc(C(=O)O)c(C)c2c1	·	–	–	–	·
Cc1ccc2c(=O)cc(C(=O)Nc3ccc(S(=O)(=O)Nc4onc(C)c4C)cc3)oc2c1C	·	·	·	·	–
O=c1[nH]c(=O)n(Cc2ccccc2)c2nc(-c3ccco3)cc(C(F)(F)F)c12	–	–	–	–	14.1µM
O=c1[nH]cnc2nn(-c3ccccc3)nc12	–	?	–	–	–
SMILES	MBNL1 CUG block	Rango dissoc inh	CBFb-RUNX1 inh	Rango complex inh	ClpP mod
COc1ccc2nc(NC(=O)c3cccc(N4C(=O)CCC4=O)c3)sc2c1	·	–	·	–	–
Cc1ccn2c(NC(=O)C(C)(C)Oc3ccc(Cl)cc3)c(-c3cccs3)nc2c1	·	–	–	–	32µM
CCCOc1ccc(-c2nc(N3CCC(C)CC3)c3ccccc3n2)cc1	·	·	·	·	20µM
CCOC(=O)c1cccc(NC(=O)c2sc3nc[nH]c(=O)c3c2C)c1	·	·	·	·	–
COCCCNc1oc(-c2ccc(COc3ccc(Cl)cc3)o2)nc1C#N	·	·	·	·	32µM
Nc1c(-c2nc(-c3cccs3)no2)nnn1-c1ccc(Cl)cc1	·	·	·	·	–
CC(=O)NC(Cc1cccc(C)c1)C(=O)NC1CCN(c2ncccc2[N+](=O)[O-])CC1 (stereo unspecified)	–	–	–	–	16µM
CC(=O)N1CCN(CC(=O)O)CC1	–	·	–	·	·
O=C(C[n+]1cccc2cccc(O)c21)c1ccc2ccccc2c1	·	·	·	·	–
Cc1cc(S(=O)(=O)Nc2cccc(-c3ccc(N4CCOCC4)nn3)c2)c(C)cc1Cl	·	·	·	·	–
Cc1ccc(C2CC(c3ccccc3)=NN2c2ccccc2)o1 (stereo unspecified)	–	–	?	?	25µM
CC(C)C(NC(=O)CN1C(=O)c2cccc3cccc1c23)C(C)C	–	?	·	?	?
CC(Nc1nc(N2CCCCC2)nc2ccccc12)c1ccccc1 (stereo unspecified)	–	–	–	–	28µM
Cc1ccc(CNC(=O)CN2CCCN(Cc3ccc(F)cc3)S2(=O)=O)cc1	·	·	·	·	–
CCc1cccc(NC(=O)c2cc3c(=O)[nH]c4ccccc4c3n2C)c1	·	·	·	·	–
CCOc1cc2[nH]c(=O)n(CCCCC(=O)N3CCCCCC3)c(=O)c2cc1OCC	–	–	–	–	13µM
CCOC(CCNC(=O)c1cn(C)c(=O)c2c1c1ccccc1n2C)OCC	–	–	·	–	–
